Assay outcomes (PubChem BioAssay)
A selection: hits, their analogues and other compounds. The true share with any hit is near 19%.
IL1B secr inh = inflammasome signaling inhibition, IL-1 beta readout. THP-1 LPS/ATP IL-1B secretion, AlphaLISA, 16 h; hits give low values. 360,000 tested, 4.7% active. activity change, % at 57.5 µM; in the data active means activity change below about -50%; inconclusive means mostly about -30% to -49%
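THP-1 cells pretreated 1 hr with compounds (up to 57.5 uM final), then stimulated with LPS (250 ng/mL final) plus ATP (1.25 mM final); secreted IL-1B measured by AlphaLISA after 16 hr, decreased signal indicating inhibition.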
DT40 TDP1 CPT = growth inhibition of DT40 Tdp1-/-;hTDP1 cells with camptothecin (screen for TDP1 inhibitors). chicken DT40 Tdp1-/-;hTDP1 cells + 20 nM CPT, ATP luminescence, 48 h. Potency, µM (doses to about 46.2 µM), without a hit: at the highest dose activity change, negative = growth inhibition, most hits filed as inhibitors. 420,000 tested, 12% active; further: potency means the concentration at half of the fitted maximal effect; nearly all actives have a fitted effect of over 55% in size
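Chicken DT40 Tdp1-/- cells stably complemented with human TDP1 were seeded at 400 cells/well in medium containing 20 nM camptothecin, exposed to pin-transferred compounds, and grown at 37 °C for at least 48 hr. Viability was read as ATP luminescence.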
HT1080-NT tox = kills 2HG-producing HT-1080-NT fibrosarcoma cells; HT-1080-NT fibrosarcoma viability, CellTiter-Glo ATP luminescence, 48 h; Potency, µM (highest dose often 46.1 µM), for inactives: at the highest dose activity, negative = less viability, most hits filed as cytotoxic; 360,000 tested, 1.6% active;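 further: NT is the 2HG producing partner of a matched IDH1 knockdown line; potency means the concentration at half of the fitted maximal effect; 0% = DMSO-treated cells and -100% = media-only wells without cells; nearly all actives have a fitted effect of over 55% in size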
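Compounds were tested in concentration-response format on HT-1080-NT cells for 48 hours at 37 degrees C. Cell viability came from CellTiter-Glo luminescence; curves were classified by r2, response magnitude and activity.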
ELG1 repair inh = ELG1-dependent DNA repair inhibition; HEK293T ELG1-luciferase reporter, luminescence, 16 h; DNA damage induced by 5-fluorouridine; Potency, µM (top dose mostly 46.1 µM), without a hit: top-dose activity change, negative = inhibition, usual class: inhibitors; 330,000 tested, 2.3% active; AID 504467; further: potency means the concentration at half of the fitted maximal effect; nearly all actives have a fitted effect of over 55% in size
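DMSO vehicle served as the neutral condition. Each well held 2,000 cells given 5-fluorouridine plus compound; after 16 hr at 37 °C/5% CO2, ONE-Glo was added and luciferase measured 30 min later.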
HT1080 IDH1KD tx = kills HT-1080 cells with IDH1 knockdown; HT-1080 IDH1 knockdown viability, ATP luminescence, 48 h; 360,000 tested, 2% active; Potency, µM (highest dose often 46.1 µM), without a hit: top-dose activity, negative = toxicity, most hits filed as cytotoxic;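 further: potency means the concentration at half of the fitted maximal effect; 0% = DMSO wells and -100% = cell-free medium wells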
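In this qHTS, HT-1080 cells depleted of IDH1 are exposed for 48 h at 37 °C to compound titrations. Toxicity is scored from CellTiter-Glo luminescence, with DMSO as full viability and medium alone as none.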
TDP1 cell noCPT = qHTS for Inhibitors of human tyrosyl-DNA phosphodiesterase 1 (TDP1): qHTS in cells in absence of CPT | Potency, µM (highest dose often 46.2 µM), without a hit: at the highest dose activity change, negative = growth inhibition, actives largely listed as inhibitors | 420,000 tested, 15% active | DT40 Tdp1-/- hTDP1 cells, no CPT, ATP luminescence, 48 h; further: potency means the concentration at half of the fitted maximal effect; nearly all actives have a fitted effect of over 55% in size
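Chicken DT40 Tdp1-/- cells stably complemented with human TDP1 were seeded at 400 cells/well with DMSO in place of 20 nM camptothecin. After compound pinning, cells grew at least 48 hr at 37 °C; viability read by CellTiter-Glo luminescence.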
Active calls of the source: *; u = inconclusive; x = no result shown; ! = not active in a repeat. Unless noted, the call rests on the fitted dose curve; in most records, active means well fitted curve in the direction sought with a large enough effect; inconclusive means small, poorly fitted or top-dose-only effect, or another doubt; inactive means no such curve, though single readings can be large; an effect the other way counts as inactive or inconclusive. Unless noted, on the % scale 0 is the no-effect control and ±100 the full control effect.

SMILES	IL1B secr inh	DT40 TDP1 CPT	HT1080-NT tox	ELG1 repair inh	HT1080 IDH1KD tx	TDP1 cell noCPT
Cc1ccc(OCc2cc(C(=O)N(C)Cc3cnc4ccccn34)no2)cc1C	-24	15µM*	0%	u	-29%	12µM*
CSC1=NC(C(Cl)(Cl)Cl)N=C(c2ccc(C)cc2)N1 (stereo unspecified)	30	0.82µM*	0.37µM*	u	0.65µM*	0.58µM*
O=C(CSc1oc(-c2ccccc2)nc1S(=O)(=O)c1ccc(Br)cc1)c1ccccc1	x	u	x	x	x	10µM*
COc1ccc(CCN2C(=O)CC(C(C)c3ccccc3)C2=O)cc1OC (stereo unspecified)	21	13%	11%	-10%	3%	-13%
FC(F)Sc1ccc(NC2=NCCCCC2)cc1	-10	2%	-6%	18%	7%	-22%
Cc1ccccc1NC(=O)CN1C(=O)NC2(CCCCCCC2)C1=O	4	-26%	-8%	-4%	-4%	-25%
CCN(CC(=O)Nc1ccc(NC(C)=O)cc1)C(=O)c1cccc(S(=O)(=O)N2CCCC2)c1	16	4%	1%	15%	0%	-1%
CC(=O)c1cccc(NC(=O)Nc2ccc(C(=O)N3CCCC3)cc2)c1	14	u	8%	6.5µM*	-5%	u
Cc1nn2c(-c3ccccn3)ccnc2c1Cl	7	-3%	4%	3%	5%	5%
Cn1c(=O)c(C(=O)NC2CCCCCCC2)c(O)c2ccccc21	6	21µM*	5%	7%	-2%	21µM*
Cc1cccc(N2CCN(C(=O)Cn3ncc4c3-c3cc(C)ccc3OC4)CC2C)c1 (stereo unspecified)	x	23µM*	x	x	x	23µM*
CC(c1ccco1)N(C(=O)C12CC3CC(CC(C)(C3)C1)C2)c1ccccn1 (stereo unspecified)	0	16µM*	0%	5%	-3%	21µM*
CN(CC(=O)Nc1cccc(F)c1)C(=O)c1cn(-c2ccccc2)nc1-c1ccccc1	u	u	-3%	19%	-6%	u
O=C(c1ccc(COc2ccccc2Cl)o1)N1CCN(Cc2ccc3c(c2)OCO3)CC1	-13	16µM*!	u	u	u	21µM*
CCN(CC)CCCNC(=O)/C(=C\c1cccn1C)NC(=O)c1cccs1	-10	2%	-2%	0%	0%	-3%
N#Cc1c(C(F)(F)F)cc(-c2cccs2)nc1SCC(=O)Nc1cccc(Cl)c1	x	-26%	x	x	x	-25%
O=c1c2sc3ccccc3c2n(Cc2ccccc2F)c(=O)n1-c1ccccc1Cl	x	21µM*	x	x	x	9.2µM*
COc1cccc(-c2cc3c(c4c2ccn4C)C2CCC3C2)c1 (stereo unspecified)	21	u	-4%	x	-10%	u
Fc1ccc(CNCc2ccccc2Cl)cc1	-14	-20%	26%	-19%	3%	-1%
COc1ccc(-c2csc(-c3[nH]cnc3N)n2)cc1	-2	7%	-1%	25%	2%	u
O=c1[nH]c2ccc(NCc3ccccc3OCc3ccc(Cl)cc3)cc2[nH]1	0	23µM*	16µM*	8.2µM*	u	u
CN1CCN(C(=O)CSc2nc3ccc(NC(=O)c4ccccc4F)cc3s2)CC1	32	u	-13%	u	10%	u
CC1CCN(c2c(NCc3ccc(C(=O)N(C)C4CCCCC4)cc3)c(=O)c2=O)CC1	u	u	0%	u	10%	-21%
COc1cccc(/C=N/NC(=O)C(=O)NCc2ccco2)c1O	113	7.3µM*	8.9µM*	u	7.1µM*	21µM*
CC(C)(C)OC(=O)NCc1ccc(CNC(=O)c2ncn(Cc3ccccc3)c2C(=O)NCc2ccc(CNC(=O)OC(C)(C)C)cc2)cc1	17	-15%	11%	u	14%	-3%
SMILES	IL1B secr inh	DT40 TDP1 CPT	HT1080-NT tox	ELG1 repair inh	HT1080 IDH1KD tx	TDP1 cell noCPT
C[C@H](c1ccccc1)N1C[C@H](COCc2ccccc2)Oc2cc(N3CC[C@@H](N(C)C)C3)ccc2S1(=O)=O	47	10%	6%	x	8%	-19%
COc1cc(CO)ccc1OCC(=O)N1CCc2ccccc21	13	-17%	-4%	16%	-2%	1%
Fc1ccc(-c2nc3c4ccccc4ccn3c2CC2CCCCC2)cc1	30	15µM*	6%	x	1%	21µM*
N#Cc1ccc(Oc2nc(C(N)=O)cc(-c3ccccc3)n2)cc1	-11	-11%	7%	-4%	0%	u
COc1ccc(CNC(=O)CSc2nc3[nH]ncc3c(=O)n2-c2ccccc2Br)cc1	x	x	x	-5%	x	x
COCCN=C1N[C@@H](c2cccc(C(F)(F)F)c2)C(C(=O)OC)=C(C)N1Cc1ccccc1	-56*	13µM*	u	8%	-6%	10µM*
Cc1nc2c(sc(=S)n2Cc2ccco2)c(=O)n1CC(=O)Nc1cc(F)ccc1F	6	12µM*	-1%	0%	8%	u
c1csc(C(c2nnnn2C2CCCCC2)N2CCCC3(CCCCC3)C2)c1 (stereo unspecified)	1	u	5%	-3%	1%	23µM*
O=C(Nc1cnns1)Oc1ccccc1	5	-17%	4%	x	2%	-13%
CC(C)(C)OC(=O)N1O[C@H]2CC1[C@@H]1[C@@H]2N=NN1CCc1ccncc1	28	-16%	5%	0%	1%	-18%
COc1ccc(NC(=O)CSc2nc(-c3cccc(C)c3)[nH]c2-c2ccccc2)cc1OC	x	9.2µM*	x	x	x	6.5µM*
